The entries come from a sample that favours hits as a whole.
Autofluor counter: compound fluorescence in toxin protease inhibitor counterscreen | AID 624483 | 3.1% of 360,000 active | fluorescence intensity (concentration not given with the values) | compound autofluorescence counterscreen, microsphere flow cytometry; stronger effect = higher value; in the data active = fluorescence intensity above about 16000; inconclusive = no clear call, values can overlap the other calls
Anthrax LF inh2: Bacillus anthracis LF protease inhibitors, primary screen, biochemical, multiplex microsphere, MLPCN library. AID 588501, 2011. Lethal factor (Bacillus anthracis), P15917. inhibition, % at 10 µM. multiplex microsphere protease cleavage assay. 0.12% of 360,000 active
BoNT F protease: BoNT/F light chain protease inhibitors, primary screen, biochemical, flow cytometry, MLPCN library | 0.22% of 360,000 active | Multiplex microsphere protease cleavage assay | AID 588497, 2011 | inhibition, % at 10 µM | Botulinum neurotoxin type F light chain protease (Clostridium botulinum); in the data active = inhibition above about 35%, passing the limit was not always enough; inconclusive = no clear call, values can overlap the other calls
TcdB GH inh: TcdB glycohydrolase inhibitors, primary screen, biochemical, single point, plate reader; 0.24% of 350,000 active; inhibition, % at 9.99 µM; AID 652162, 2013; TcdB glycohydrolase enzymatic assay; Toxin B (Clostridioides difficile), P18177; in the data active = inhibition above about 10%
BoNT-A LC inh2: BoNT/A light chain protease inhibitors, primary screen, biochemical, flow cytometry, MLPCN library. Botulinum neurotoxin type A light chain protease (Clostridium botulinum A str. ATCC 3502). multiplex microsphere protease substrate cleavage. inhibition, % at 10 µM. 0.17% of 360,000 active
Large screens that a line does not name were inactive. Rule as the data show it, unless noted: active = inhibition above about 30%; inconclusive = no clear call, values can overlap the other calls; inactive = below that.

Cc1ccccc1NC(=O)Cn1nnc(-c2ccc(N3CCOCC3)cc2)n1	Autofluor counter 22327, BoNT-A LC inh2 inconclusive (no result: TcdB GH inh)
CNC[C@H]1Oc2ccc(NC(=O)Cc3cn(C)c4ccccc34)cc2CC(=O)N([C@H](C)CO)C[C@@H]1C	none (no result: Autofluor counter, Anthrax LF inh2, BoNT F protease, BoNT-A LC inh2)
Cc1cc2ncn(/N=C/c3ccc([N+](=O)[O-])s3)c2cc1C	BoNT-A LC inh2 43.5 (no result: TcdB GH inh)
Nc1cc(S(=O)(=O)N2CCOCC2)ccc1N1CCOCC1	none
O=C(C[C@@H]1C=C[C@H](NC(=O)NC2CCCCC2)[C@H](CO)O1)NCc1ccccc1	none (no result: Autofluor counter, Anthrax LF inh2, BoNT F protease, BoNT-A LC inh2)
CCCC#Cc1ccc2c(c1)O[C@@H](CN(C)C(=O)NC(C)C)[C@H](C)CN([C@@H](C)CO)S2(=O)=O	none (no result: Autofluor counter, Anthrax LF inh2, BoNT F protease, BoNT-A LC inh2)
CN(Cc1ccccc1)C(=O)c1ccccc1NC(=O)C1CC1	none
CCOC(CCNC(=O)c1cn(C)c(=O)c2c1c1ccccc1n2C)OCC	Anthrax LF inh2 69.3, BoNT F protease 89.1
Cc1nc2nc(C)c(CCC(=O)NC(C)c3ccc4c(c3)OCCO4)c(C)n2n1 (stereo unspecified)	none (no result: TcdB GH inh)
CC(=O)N(C)C[C@@H]1Oc2ncc(C#CCc3ccccc3)cc2C(=O)N([C@@H](C)CO)C[C@H]1C	none (no result: Autofluor counter, Anthrax LF inh2, BoNT F protease, BoNT-A LC inh2)
COc1ccc(OC)c(-n2c(-c3ccccc3)n[nH]c2=S)c1	Autofluor counter 22480, BoNT-A LC inh2 inconclusive (no result: TcdB GH inh)
Cc1ccc(NC(=O)CCC(=O)OCC(=O)c2ccc(Oc3ccc([N+](=O)[O-])cc3)cc2)c(C)c1	Autofluor counter 17075 (no result: TcdB GH inh)
CSc1ccccc1-n1nnnc1SCc1ccccc1	Autofluor counter 23954, BoNT-A LC inh2 inconclusive
CCOc1cc(C(=S)N2CCOCC2)ccc1OS(=O)(=O)c1ccc(C)cc1	BoNT F protease inconclusive
c1ccc2sc(NC3=NCN(C4CCCCCC4)CN3)nc2c1	Autofluor counter 19894
C[C@H]1CCCCO[C@H](CN(C)S(=O)(=O)c2ccc(Cl)cc2)[C@@H](C)CN([C@@H](C)CO)C(=O)c2cc(NC(=O)CCCN(C)C)ccc2O1	none (no result: Autofluor counter, Anthrax LF inh2, BoNT F protease, BoNT-A LC inh2)
O=C(C[C@H]1CC[C@H]2[C@@H](COC[C@H](O)CN2Cc2nccs2)O1)NCc1ccccc1	none (no result: Autofluor counter, Anthrax LF inh2, BoNT F protease, BoNT-A LC inh2)
Cc1ccsc1C(=O)OCC(=O)Nc1cccc(S(=O)(=O)N2CCOCC2)c1	none
COc1ccc(CCNC(=O)c2ccc3c(c2)OCCO3)cc1	none (no result: TcdB GH inh)
Cc1ccc2cc(CN(CCCN3CCOCC3)C(=O)NC3CCCCC3)c(=O)[nH]c2c1C	none (no result: TcdB GH inh)
COc1ccc(CNC(=O)CCc2c[nH]c3ccccc23)cc1	none
Cc1ccccc1-c1cnc2c(c1)C(=O)N([C@H](C)CO)C[C@@H](C)[C@H](CN(C)Cc1cccnc1)O2	none (no result: Autofluor counter, Anthrax LF inh2, BoNT F protease, BoNT-A LC inh2)
O=C(CC1CC1)N1CC(=O)N2[C@H](CO)[C@@H](c3ccc(-c4cccnc4)cc3)[C@H]2C1	none (no result: Autofluor counter, Anthrax LF inh2, BoNT F protease, BoNT-A LC inh2)
COc1ccc(OC)c(C(=O)COC(=O)c2ccccc2O)c1	Autofluor counter 22401 (no result: TcdB GH inh)
O=C(COc1ccc2ccc(=O)oc2c1)Nc1ccc2c(c1)OCCO2	Autofluor counter 21506 (no result: TcdB GH inh)
Cc1ccc(S(=O)(=O)NC(=O)Nc2ccc(F)cc2)cc1	Autofluor counter 16339 (no result: TcdB GH inh)
Cc1ccc(NC(=O)CSC2=C(C#N)C(c3ccc4c(c3)OCO4)CC(=O)N2)cc1C (stereo unspecified)	Autofluor counter 22137
CCn1c(=S)sc2c(=O)n(-c3ccccc3)c(SC)nc21	none (no result: TcdB GH inh)
COc1cccc(CN2CCN(c3ccc(F)cc3)CC2)c1OC	none
CCN(CC)S(=O)(=O)c1ccc(C(=O)OCCN2C(=O)c3cccc4c(N5CCOCC5)ccc(c34)C2=O)cc1	BoNT-A LC inh2 35 (no result: TcdB GH inh)
CCOC(=O)c1c(-c2cccs2)csc1NC(=O)CN(CC)CC	Autofluor counter 22950 (no result: TcdB GH inh)
O=C(O)c1ccc(-n2nnnc2SCc2ccccc2)cc1	none (no result: TcdB GH inh)
Cc1ccc(N(C(=O)Cn2nnc(-c3cccs3)n2)C(C(=O)NC2CCCC2)c2ccncc2)cc1 (stereo unspecified)	Autofluor counter 22784 (no result: TcdB GH inh)
CC(C(=O)NC(=O)NC1CCCCC1)N1CCN(C(c2ccccc2)c2ccccc2)CC1 (stereo unspecified)	Autofluor counter 16823 (no result: TcdB GH inh)
CN(Cc1ccccc1)C(=O)c1ccccc1NC(=O)c1ccccc1	Autofluor counter 22709
CCOc1cccc2cc(C(=O)N3CCN(C/C=C/c4ccccc4)CC3)c(=O)oc12	Autofluor counter 16172, BoNT-A LC inh2 inconclusive (no result: TcdB GH inh)
O=C(NCCOc1cccc(Cl)c1Cl)c1cc(-n2cnnc2)ccc1Cl	none
O=C(COc1ccc2ccc(=O)oc2c1)NCCN1CCOCC1	TcdB GH inh 13.1

Screens deposited in PubChem by several laboratories.
